Test results from PubChem BioAssay (Tox21).
The source made the active and inactive calls. A call without a number means that no potency is given here. Calls follow the shape of the full dose curve.

Target: Muscarinic acetylcholine receptor M1 (Homo sapiens) (UniProt P11229)
Assay: Cholinergic receptor muscarinic 1 (CHRM1) small molecule agonists, cell-based qHTS assay (AID 1963589); also: nearly all actives have a fitted effect of over 35% in size
Details: CHRM1-CHO cells, agonist mode, calcium flux fluorescence; series mostly up to 76.8 µM
Text: National Center for Advancing Translational Sciences [NCATS]
Division of Preclinical Innovation [DPI]
U.S. Environmental Protection Agency [EPA]
National Institutes of Environmental Health Sciences [NIEHS]
National Toxicology Program [NTP]
U.S. Food and Drug Administration [FDA]
The CHRM1 is a muscarinic receptor. This receptor plays a crucial role in learning and memory processes and has long been identified as a promising therapeutic target for the improvement of cognitive decline in Alzheimer's disease (AD). The CHRM1-CHO cell line stably expressing human muscarinic acetylcholine receptor M1 (CHRM1) can be used for screening agonists and antagonists of interactions between CHRM1 and its ligands. The CHRM1-CHO Calcium Flux Assay is a homogeneous fluorescence-based assay for detecting the intracellular calcium level using FDSS kinetic plate reader system.
CHRM1-CHO cells were dispensed at 1000 cells/3uL/well in 1536-well black-clear bottom plates using a Multidrop Dispenser. After the assay plates were incubated at a 37 C/5% CO2 incubator for 18 h, 3 uL of Dye Loading Buffer was transferred to the assay plate by a Flying Reagent Dispenser. The assay plates were incubated at 37 C for 1h. For agonist mode, 23 nL of compounds dissolved in DMSO, positive controls or DMSO only was transferred to the assay plate by a pin tool. […] Each test compound was measured at 15 concentrations in three independent runs.

Sequence of Muscarinic acetylcholine receptor M1 (Homo sapiens) (P11229 whole entry, looked up): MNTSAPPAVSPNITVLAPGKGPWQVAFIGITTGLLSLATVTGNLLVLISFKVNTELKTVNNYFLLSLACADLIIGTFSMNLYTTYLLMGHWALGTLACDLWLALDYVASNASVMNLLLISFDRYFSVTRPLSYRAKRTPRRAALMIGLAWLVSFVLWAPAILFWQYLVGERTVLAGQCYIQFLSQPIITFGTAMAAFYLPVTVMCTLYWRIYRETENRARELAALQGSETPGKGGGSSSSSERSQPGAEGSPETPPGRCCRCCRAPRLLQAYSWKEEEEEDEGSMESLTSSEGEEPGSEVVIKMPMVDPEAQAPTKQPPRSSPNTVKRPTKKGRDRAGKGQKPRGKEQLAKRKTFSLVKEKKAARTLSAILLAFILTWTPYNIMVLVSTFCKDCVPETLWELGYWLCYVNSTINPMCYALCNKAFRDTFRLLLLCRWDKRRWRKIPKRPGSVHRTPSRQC

| Compound | Potency | activation |
| --- | --- | --- |
| CC1=C(C=O)C(C)(C)CC=C1 | inactive | – |
| CC(=O)N[C@H]1[C@H]([C@H](O)[C@H](O)CO)OC(C(=O)O)=C[C@@H]1N=C(N)N | inactive | – |
| CCOC(=O)CC(C(C)=O)C(C)=O | inactive | – |
| C(/C=C/C=C/Nc1ccccc1)=Nc1ccccc1 | inactive | – |
| O=C(O)Cc1cccc(-c2cc(CCCCCCc3ccc(O[C@H]4O[C@H](CO)[C@@H](O)[C@H](O)[C@@H]4O)c(-c4cccc(CC(=O)O)c4)c3)ccc2O[C@H]2O[C@H](CO)[C@@H](O)[C@H](O)[C@@H]2O)c1 | – | -0.265% [at 0.29 µM] (inactive) |
| C=C(C)C(=O)OCCC(C)OC(=O)C(=C)C (stereo not given) | inactive | – |
| C[N+](C)(C)CC[N+]1(C)Cc2c(Cl)c(Cl)c(Cl)c(Cl)c2C1 | inactive | – |
| CC(C)(C)C(=O)OCOC(=O)C1N2C(=O)CC2S(=O)(=O)C1(C)C (stereo not given) | inactive | – |
| CN(C)Cc1ccccc1O | inactive | – |
| CCCCCCCCCCCC(=O)N(C)CC(=O)O | – | -0.383% [at 6.97 µM] (inactive) |
| CCCC(=O)OCC(COC(=O)CCC)OC(=O)CCC | inactive | – |
| COC(c1ccccc1)(c1ccccc1)[C@H](Oc1nc(C)cc(C)n1)C(=O)O | inactive | – |
| CCCCC(CC)COC(=O)CCCCCCCC(=O)OCC(CC)CCCC (stereo not given) | inactive | – |
| O=C1c2ccccc2CCc2ccccc21 | inactive | – |
| CCOC(=O)c1ccc(C)cc1 | inactive | – |
| CCC(COC(=O)CCS)(COC(=O)CCS)COC(=O)CCS | inactive | – |
| CCC(=O)OCc1ccccc1 | inactive | – |
| CS(C)(=O)=O | inactive | – |
| CC(=O)O[C@H](CC(=O)[O-])C[N+](C)(C)C | inactive | – |
| CCCOCCOCCO | inactive | – |

| Compound | Potency | activation |
| --- | --- | --- |
| COC(=O)/C=C(/C)N | inactive | – |
| O=C(O)c1cc(=O)[nH]c(=O)[nH]1 | inactive | – |
| CCCCCCCO | inactive | – |
| CCCCCCCCCCCCCCCCCCOCC(O)CO (stereo not given) | inactive | – |
| CC1=C(O)C(=O)C(C)O1 (stereo not given) | inactive | – |
| CCCCOC(=O)[C@H](C)O | inactive | – |
| CC(=O)CC(N)=O | inactive | – |
| CN(C)CCCNCCCN(C)C | inactive | – |
| CN(C)c1cc(NC(=O)CNC(C)(C)C)c(O)c2c1C[C@H]1C[C@H]3[C@H](N(C)C)C(=O)C(C(N)=O)=C(O)[C@@]3(O)C(=O)C1=C2O | inactive | – |
| Cc1ccc(-c2ccccc2C#N)cc1 | inactive | – |
| CCOC(=O)NCCC[Si](OCC)(OCC)OCC | inactive | – |
| CC(C)(c1cc(Br)c(O)c(Br)c1)c1cc(Br)c(O)c(Br)c1 | inactive | – |
| Cc1ccc(S(=O)(=O)NC(=O)NC2CCCCCCC2)cc1 | inactive | – |
| Cc1ccc(C(=O)c2cc(O)c(O)c([N+](=O)[O-])c2)cc1 | inactive | – |
| CO/N=C(/C(=O)N[C@@H]1C(=O)N2C(C(=O)O)=C(COC(N)=O)CS[C@H]12)c1ccco1 | inactive | – |
| CC(C)C(=O)C(C)C | inactive | – |
| CCOC(=S)SSC(=S)OCC | inactive | – |
| O=[N+]([O-])c1ccc2nc[nH]c2c1 | inactive | – |
| CC(C)(C)c1cc(Cc2cc(C(C)(C)C)c(O)c(C(C)(C)C)c2)cc(C(C)(C)C)c1O | inactive | – |
| CCOC(=O)CCC(C)=O | inactive | – |
